Source: PubChem BioAssay AID588519 (ICCB-Longwood Screening Facility, Harvard Medical School, 2011)
Values joined by “and” are separate entries in the source; they are usually repeats but may differ in a detail not shown here. Equal entries are not always repeated. The campaign covered roughly 150,000 compounds. About 1,000 (0.67%) were called active. Cut-off read from the data, not from the text of the source: active = % elongation below about 90%; inactive = the rest, inconclusive results apart. For the sample, actives were picked, then their nearest neighbours and some compounds at random.

Molecular target: Genome polyprotein (Poliovirus type 1 (strain Mahoney)) (UniProt P03300)
Sequence (P03300 1749-2209 limits assumed): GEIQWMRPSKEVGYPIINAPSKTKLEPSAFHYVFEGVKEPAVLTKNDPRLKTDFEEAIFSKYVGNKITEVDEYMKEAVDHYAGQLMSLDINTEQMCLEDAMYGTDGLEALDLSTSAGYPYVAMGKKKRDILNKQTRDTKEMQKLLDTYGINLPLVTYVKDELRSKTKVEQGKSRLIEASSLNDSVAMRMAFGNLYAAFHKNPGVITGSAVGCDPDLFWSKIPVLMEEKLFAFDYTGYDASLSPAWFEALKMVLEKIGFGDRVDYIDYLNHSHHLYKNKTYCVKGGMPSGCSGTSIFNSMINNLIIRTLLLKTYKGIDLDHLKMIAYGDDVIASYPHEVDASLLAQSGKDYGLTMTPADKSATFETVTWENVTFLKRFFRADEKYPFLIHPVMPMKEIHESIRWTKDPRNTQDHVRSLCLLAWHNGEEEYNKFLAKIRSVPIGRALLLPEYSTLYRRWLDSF
Test: poliovirus RdRp elongation inhibitors, primary screen, biochemical, fluorescence polarization, total intensity (AID 588519); for z-score: compound at 16.7 µg/mL
Conditions: poliovirus polymerase elongation, stronger effect = lower value; for % elongation: compound at 16.7 µg/mL; for z-score: measured here: FP z-score
[1] = measured here: total intensity read-out

Cc1ccc(CSc2oc(-c3cccs3)nc2S(=O)(=O)c2ccc(C)cc2)cc1
% elongation: 108% (inactive)
z-score: 0.8
% elongation [1]: 109%

Cc1ccc(NC(=O)CC(=O)Nc2ccc(C)cc2)cc1
% elongation: 106% (inactive)
z-score: 0.3
% elongation [1]: 102%

Cc1cc(C)c2nc(-c3ccco3)cc(C(=O)O)c2c1
% elongation: 96% (inactive)
z-score: -1.9
% elongation [1]: 93%

CCOCCCNC(=O)c1c(NC(=O)Cc2coc3ccc(C)cc23)sc2c1CCC2
% elongation: 116% (inactive)
z-score: 0.1
% elongation [1]: 114%

Nn1c(SCC(=O)Nc2ccc(S(=O)(=O)N3CCCC3)cc2)nnc1-c1ccccc1
% elongation: 76% (active)
z-score: -5.5
% elongation [1]: 80%

O=C(NCc1ccco1)c1cc(Cl)cc(Cl)c1
% elongation: 99% (inactive)
z-score: -0.7
% elongation [1]: 104%

COc1ccc(O)c(C(=O)c2cnn3c(N)nnc3c2)c1
% elongation: 84% (active)
z-score: -2.3
% elongation [1]: 84%

CCC(Cc1ccccc1)NC(=O)c1ccco1 (centres undefined)
% elongation: 99% (inactive)
z-score: -0.3
% elongation [1]: 100%

CCNC(=O)C1CCCN(S(=O)(=O)N(CC)c2ccc(OCC)cc2)C1 (centres undefined)
% elongation: 103% (inactive)
z-score: 0.5
% elongation [1]: 105%

Cc1cc(C)c2nc3nc(C)cc(C)c3c(N)c2c1
% elongation: 90% (active)
z-score: -2.4
% elongation [1]: 76%

O=C(CSc1nnc(-c2ccncc2)n1-c1ccccc1)Nc1ccccc1
% elongation: 100% (inactive)
z-score: -0.8
% elongation [1]: 96%

Cc1cc(C(=O)COc2ccc(-n3ccnc3)cc2)c(C)n1-c1ccc2c(c1)OCO2
% elongation: 103% (inactive)
z-score: 0.1
% elongation [1]: 107%

CCNC(=O)N1c2ccccc2Sc2ccccc21
% elongation: 101% (inactive)
z-score: 0.2
% elongation [1]: 103%

CCSc1nnc(NC(=O)c2ccc(C)c(S(=O)(=O)N(CC)CC)c2)s1
% elongation: 100% (inactive)
z-score: -0.5
% elongation [1]: 98%

CCc1ccccc1N1CC(c2nc3ccccc3n2CCCCOc2ccccc2)CC1=O (centres undefined)
% elongation: 63% (active)
z-score: -7.7
% elongation [1]: 68%

CCN(Cc1ccccc1)C(=O)c1cccc(N2C(=O)CCC2=O)c1
% elongation: 101% (inactive)
z-score: -0.5
% elongation [1]: 103%

CCOC(=O)c1c(NC2=CC(=O)CCC2)sc2c1CCCCC2
% elongation: 107% (inactive)
z-score: 0.6
% elongation [1]: 112%

OC(c1nc2ccccc2[nH]1)C(O)C(O)C(O)c1nc2ccccc2[nH]1 (centres undefined)
% elongation: 99% (inactive)
z-score: -0.6
% elongation [1]: 104%

CCOc1ccc(N2CC(c3nc4ccccc4n3CCOc3ccc(OC)cc3)CC2=O)cc1 (centres undefined)
% elongation: 111% (inactive)
z-score: 0.9
% elongation [1]: 107%

CN1/C(=C/C(=S)C(C)(C)C)Sc2ccccc21
% elongation: 84% (active)
z-score: -1.7
% elongation [1]: 83%

COc1cc(C=Nc2c(C)n(C)n(-c3ccccc3)c2=O)ccc1OC(=O)c1ccco1
% elongation: 104% (inactive)
z-score: 0.5
% elongation [1]: 102%

Cc1cc(Sc2nnc(C)s2)c2ccccc2n1
% elongation: 86% (active)
z-score: -1.5
% elongation [1]: 83%

Cc1nc2ccccc2nc1OCC(=O)N(C1CCCCC1)C1CCCCC1
% elongation: 99% (inactive)
z-score: -0.3
% elongation [1]: 97%

C=CCN1CCN(C(c2ccc(C)cc2)c2nnnn2C2CCCC2)CC1 (centres undefined)
% elongation: 103% (inactive)
z-score: 0.4
% elongation [1]: 102%

CN(C)/N=C/C=C1\CCC/C(=C\C=N\N(C)C)C1=O
% elongation: 165% (inactive)
z-score: 6.6
% elongation [1]: 154%

N#Cc1cnn(-c2nc3ccccc3[nH]2)c1N
% elongation: 105% (inactive)
z-score: 0.3
% elongation [1]: 104%

CCCC(Nc1cc(Cl)cc(Cl)c1)n1nnc2ccccc21 (centres undefined)
% elongation: 104% (inactive)
z-score: 0.1
% elongation [1]: 110%

N#CSc1ccc(N2CCCCC2)cc1
% elongation: 99% (inactive)
z-score: -0.2
% elongation [1]: 100%

Cc1[nH]c(=O)[nH]c(=O)c1N
% elongation: 100% (inactive)
z-score: -0.5
% elongation [1]: 100%

CC(C)(C)NCC(O)COc1c(Br)ccc2c1sc1nc3n(c(=O)c12)CCCCC3 (centres undefined)
% elongation: 69% (active)
z-score: -4.7
% elongation [1]: 96%

Cc1ccc(Cn2c(CNC(=O)c3ccccc3)nc3ccccc32)cc1
% elongation: 100% (inactive)
z-score: -0.3
% elongation [1]: 104%

O=C(NN=c1c(=O)c2ccccc2c1=O)c1ccncc1
% elongation: 58% (active)
z-score: -12.6
% elongation [1]: 54%

CC[N+](C)(CC)CCC[n+]1c(-c2ccccc2)c2cc(N)ccc2c2ccc(N)cc21
% elongation: -41% (active) and -58% (active) and 65% (active)
z-score: -17 and -9.9 and -6.6
% elongation [1]: -18% and -15% and 39%

O=C(O)/C(=C/C(=O)c1ccccc1)Nc1ccc(OC(F)(F)F)cc1
% elongation: 103% (inactive)
z-score: 0
% elongation [1]: 111%

Cc1ccc(-n2cc[nH]c(=O)c2=O)cc1
% elongation: 103% (inactive)
z-score: 0.3
% elongation [1]: 102%

Cc1ccc2nc(Nc3ccccc3)cc(C)c2c1
% elongation: 110% (inactive)
z-score: 0.8
% elongation [1]: 111%

CCOC(=O)c1c(C)c(-c2ccccc2)n(CC(=O)N2CCN(c3ccccn3)CC2)c1C
% elongation: 99% (inactive)
z-score: -0.8
% elongation [1]: 104%

N#Cc1c(N)n(Cc2ccc(Cl)cc2)c2nc3ccccc3nc12
% elongation: 75% (active)
z-score: -4.3
% elongation [1]: 85%

O=C(Nc1ccc(Cl)cc1Cl)C1CC(=O)N(C2CCCCC2)C1 (centres undefined)
% elongation: 105% (inactive)
z-score: 0.2
% elongation [1]: 102%

O=C1CCC(=O)N1OCC1CCCN2CCCCC12 (centres undefined)
% elongation: 104% (inactive)
z-score: 0.1
% elongation [1]: 108%

CCOC(=O)c1c(NC(=O)Cc2coc3ccc(CC)cc23)sc2c1CCC2
% elongation: -3% (active)
z-score: -8.5
% elongation [1]: 25%

CCOc1ccccc1N(CC(=O)NC)S(C)(=O)=O
% elongation: 102% (inactive)
z-score: 0.4
% elongation [1]: 103%

CC1CC(C)CN(C(=O)C(C)Sc2nnnn2-c2ccc(Cl)cc2)C1 (centres undefined)
% elongation: 98% (inactive)
z-score: -0.5
% elongation [1]: 99%

O=C1c2ccccc2C(=O)N1CCN1c2cccc3cccc(c23)S1(=O)=O
% elongation: 100% (inactive)
z-score: 0.1
% elongation [1]: 101%

CC(C)(C)c1ccc(C(=O)NCCn2c(N)c(C#N)c3nc4ccccc4nc32)cc1
% elongation: 107% (inactive)
z-score: 0.5
% elongation [1]: 112%

Cc1cc(Nc2ccc(Cl)cc2)c2ccccc2n1
% elongation: 92% (inactive)
z-score: -1
% elongation [1]: 93%

O=c1c(C=Nc2cc(Cl)ccc2O)c(O)n(C2CCCCC2)c(=O)n1C1CCCCC1
% elongation: 100% (inactive)
z-score: 0
% elongation [1]: 100%

CC(=O)Nc1c(C)ccc(NC(=O)C2C(C=C(C)C)C2(C)C)c1C (centres undefined)
% elongation: 102% (inactive)
z-score: -0.1
% elongation [1]: 102%
